Laboratory results taken from PubChem BioAssay (NCI).
Compounds without any hit were thinned out: in the full panel of roughly 79,000, 15% have a hit. Rule as the data show it: active = growth inhibition above about 70%; inactive = the rest.

Key:
[1] = NCI Yeast Anticancer Drug Screen. Data for the rad50 strain (AID 155);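 also: 0% = growth of vehicle-only cultures of the same strain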; settings: S. cerevisiae rad50 strain growth inhibition; at 50.0 µM; hits give high values
How it was run: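 A DNA repair-deficient yeast mutant serves as the test organism; compound-induced growth inhibition is calculated against vehicle-treated cells.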

[2] = NCI Yeast Anticancer Drug Screen. Data for the mec2-1 strain (AID 157); settings: S. cerevisiae mec2-1 strain, at 50.0 µM, hits give high values
How it was run: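 Test agents were screened against the mec2-1 yeast strain, with defined DNA repair or cell cycle alteration. Growth was scored as inhibition against vehicle-only controls.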

[3] = NCI Yeast Anticancer Drug Screen. Data for the sgs1 mgt1 strain (AID 161);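 also: 0% = growth of cultures given vehicle only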; settings: S. cerevisiae sgs1 mgt1 strain, at 50.0 µM, hits give high values
How it was run: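 Genetically altered yeast, compound exposure, growth inhibition relative to vehicle.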

[4] = NCI Yeast Anticancer Drug Screen. Data for the cln2 rad14 strain (AID 165);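 also: 0% = growth equal to vehicle treated cultures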; settings: S. cerevisiae cln2 rad14 strain, at 50.0 µM, hits give high values
How it was run: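 Growth of compound-exposed yeast (cln2 rad14 genotype) measured and expressed as inhibition relative to vehicle.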

[5] = NCI Yeast Anticancer Drug Screen. Data for the bub3 strain (AID 167); settings: S. cerevisiae bub3 mutant strain, at 50.0 µM, hits give high values
How it was run: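 Inhibition values come from growth of compound-treated mutant yeast normalised to vehicle-treated controls.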

[6] = NCI Yeast Anticancer Drug Screen. Data for the mlh1 rad18 strain (AID 175); settings: S. cerevisiae mlh1 rad18 strain growth inhibition; at 50.0 µM; hits give high values
How it was run: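 In this whole-cell yeast screen, a strain with altered DNA damage repair is challenged with compound, and its growth is measured against matched vehicle-treated controls.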

Measured: growth inhibition

Cc1cc2c(c(=O)o1)C(C)CC(c1c(O)cc(C)oc1=O)O2 (stereo unspecified)
inactive: [1] 15.3% | [2] 5.35% | [3] 16.8% | [4] 5.85% | [5] 14.1% | [6] 20.6%

Cc1cc(C)cc(C(C)C)c1
inactive: [1] -15.4% | [2] -4.35% | [3] -22.9% | [4] 5.95% | [5] -11.6% | [6] -6.95%

CSc1ccc(NC(=O)Nc2cc(C(C)C)ccc2C)cc1
inactive: [1] 0.6% | [2] 38.4% | [3] 13.9% | [4] -18% | [5] 43.2% | [6] 28.2%

N#Cc1nn(CCCl)c(=O)c2ccccc12
inactive: [1] 28.7% | [2] 17.9% | [3] 10% | [4] 12.2% | [5] 12.2% | [6] 15.4%

COc1ccc2c(c1)SC1=NNC(=O)CN12
inactive: [1] -21.6% | [2] -27.6% | [3] -9.45% | [4] -39.1% | [5] -12.2% | [6] -22.9%

CCN(CC)[Si](C)(C)C
inactive: [1] -24.1% | [2] -0.2% | [3] -9.25% | [4] -6.65% | [5] -21.8% | [6] -24.4%

CCCCCCC(C)CC1=C(O)c2ccccc2C(=O)C1=O (stereo unspecified)
inactive: [1] -18.5% | [2] 7.55% | [3] -1.9% | [4] -38.4% | [5] 13.6% | [6] 5.25%

Oc1cccnc1CN1CCOCC1
inactive: [1] -3.55% | [2] -14.3% | [3] -12.6% | [4] 8.8% | [5] -6.15% | [6] 6.95%

C/C(=N/NC(N)=O)c1ccc(C)o1
inactive: [1] 1.85% | [2] -3.55% | [3] -4.4% | [4] -0.75% | [5] 1.55% | [6] 0.35%

Cn1c(=O)c2[nH]c(=S)[nH]c2n(C)c1=O
inactive: [1] -5.85% | [2] -20.7% | [3] -3% | [4] 11.1% | [5] -18.2% | [6] -4.75%

CCC(=O)C1CCCCN1 (stereo unspecified)
inactive: [1] 10.7% | [2] 17.1% | [3] -11.1% | [4] -48.4% | [5] -3.15% | [6] 3%

FC(F)(F)c1ccc(C(Nc2nncs2)Nc2nncs2)cc1
inactive: [1] -6.9% | [2] -6.7% | [3] -4.5% | [4] -8.35% | [5] 7.6% | [6] 0.75%

CSc1nc(=S)c2[nH]c(=S)[nH]c2[nH]1
inactive: [1] -1.2% | [2] 11.4% | [3] -6.5% | [4] -35.9% | [5] 21.5% | [6] 4.05%

O=C(/C=C/c1ccccc1)NN1CCOCC1
inactive: [1] 13.5% | [2] 3.25% | [3] 24.1% | [4] -34.5% | [5] 6.55% | [6] -2.95%

COc1ccc(C(=O)N=Nc2ccccc2)cc1
inactive: [1] 0.05% | [2] 0.7% | [3] -6.85% | [4] -49.9% | [5] 3.35% | [6] -13.1%

Cc1nc(-c2ccccc2)nc2c1nc(Cc1ccc(Cl)cc1)n2Nc1ccccc1
inactive: [1] 1.7% | [2] -0.3% | [3] 1.6% | [4] -5.75% | [5] -1.45% | [6] 40.5%

O=c1c2ncccc2cc2n1CCc1c-2[nH]c2ccccc12
inactive: [1] -15.3% | [2] -15.9% | [3] 6.3% | [4] -4.75% | [5] -1.1% | [6] -0.2%

Cc1cc2cc(Cl)ccc2nc1C(=O)c1ccccc1
inactive: [1] -5.75% | [2] -24.4% | [3] -3.3% | [4] 17.7% | [5] -6.65% | [6] -18.7%

CCOc1ccc2nc(NC(=O)/C(CC(=O)CC(C3=C(O)c4ccccc4CC3=O)c3ccccc3)=N\O)sc2c1 (stereo unspecified)
inactive: [1] -0.85% | [2] -7% | [3] -12.6% | [4] -18.6% | [5] -0.25% | [6] -20.1%

CC1(C)C2CCC1(C)C(OC(=O)C1OC(O)C(O)C(O)C1O)C2 (stereo unspecified)
inactive: [1] -1.3% | [2] 24.9% | [3] 12.8% | [4] -2.75% | [5] 27.6% | [6] 28.9%

Cc1c(/C=C\C(=O)c2ccccc2)c2ccccc2n1C
inactive: [1] 12.7% | [2] -18.6% | [3] 2.2% | [4] -21.6% | [5] -15.2% | [6] 1.15%

Nc1nc(N)nc(COc2ccccc2Cl)n1
inactive: [1] 6.5% | [2] 8.5% | [3] 8.35% | [4] 9.4% | [5] 15.2% | [6] 13.2%

CC1(C)SC(C)(C)C1=O
inactive: [1] -13.6% | [2] -7.35% | [3] -0.6% | [4] -36.8% | [5] 2.05% | [6] -5.15%

CCCC(=O)OCCc1ccccc1
inactive: [1] 12.8% | [2] 10.3% | [3] 16.4% | [4] -65.5% | [5] 5.1% | [6] -26%

Cc1ccc(C(=O)c2cc3c([nH]c4ccccc43)c(C)c2C(=O)O)cc1
inactive: [1] 15.8% | [2] -9.55% | [3] -5.1% | [4] 28.6% | [5] 21.5% | [6] 21.1%

CSc1ccc(NC(=O)Nc2cccc(C(C)=O)c2)cc1
inactive: [1] 2.15% | [2] 31.2% | [3] 10.3% | [4] -17.1% | [5] 43% | [6] 24.8%

CCOc1ccccc1NC(=O)C(Br)C(Br)c1ccccc1 (stereo unspecified)
inactive: [1] -1.1% | [2] 0.65% | [3] 30.9% | [4] -20.9% | [5] 20.1% | [6] 42.3%

O=C1c2cccnc2-c2ncccc21
inactive: [1] 16.3% | [2] 0.55% | [3] -1.35% | [4] 9.8% | [5] 5.4% | [6] 24.1%

CC(C)OCCOCCO
inactive: [1] 7.65% | [2] -10.5% | [3] -4.85% | [4] -24.9% | [5] 10.1% | [6] -1.2%

NC(Cc1ccsc1)C(=O)O (stereo unspecified)
inactive: [1] 0.15% | [2] 10.7% | [3] -22.7% | [4] -45.2% | [5] 20.5% | [6] -30.8%

CC(C)C(=O)OC1CCCCC1Cc1ccccn1 (stereo unspecified)
inactive: [1] 21.1% | [2] -3.25% | [3] 29.1% | [4] -17% | [5] 24.1% | [6] -6.8%

O=C(Nc1cccc([N+](=O)[O-])c1)OCC#CCOC(=O)Nc1cccc([N+](=O)[O-])c1
inactive: [1] 3.8% | [2] 7.5% | [3] 13.7% | [4] 11.8% | [5] 9.95% | [6] 16.1%

CC12CCC(=O)C=C1CCC1C2C(=O)CC2(C)C1CCC2(O)C(=O)Cn1cc(F)c(=O)[nH]c1=O (stereo unspecified)
inactive: [1] 12.1% | [2] 9.5% | [3] 32.8% | [4] 11.9% | [5] -1.25% | [6] 6.5%

CC(C)CCOC(=O)c1ccc(C(C)C)cc1
inactive: [1] 7.65% | [2] 9.85% | [3] -0.35% | [4] -17.7% | [5] 46.6% | [6] 5.3%

CC(=O)N(CCCCNC(=O)C(F)(F)F)CCCNC(=O)C(F)(F)F
inactive: [1] 2.7% | [2] -6.5% | [3] 6.55% | [4] 5.15% | [5] -26.8% | [6] -58.5%

Cc1cccc2c1Oc1ccccc1C2NC(=O)OCCc1ccccc1 (stereo unspecified)
inactive: [1] -14.3% | [2] -8.25% | [3] -7.25% | [4] -9.15% | [5] -8.05% | [6] 1.25%

C=C(C)COc1ccc(Nc2ccccc2)cc1
inactive: [1] 5.7% | [2] 18.4% | [3] 22% | [4] 6.65% | [5] 2.35% | [6] 34%

CC1(C)NNC(=S)NC1=O
inactive: [1] -11.7% | [2] -13.6% | [3] -7.65% | [4] 17.1% | [5] -15.6% | [6] -5.5%

COc1ccc(C(=O)CCc2cccc(NC(=O)CCCl)c2)cc1
inactive: [1] -17.6% | [2] 6.2% | [3] 6.45% | [4] -9.1% | [5] -6.85% | [6] -11.8%

Cc1[nH]c(=O)[nH]c(=O)c1/C=C/C(=O)NC(CO)CS(C)=O (stereo unspecified)
inactive: [1] -1.5% | [2] -7.15% | [3] 0.75% | [4] 6.1% | [5] 0.75% | [6] 7.05%

O=C1CN(c2ccccc2)CC(=O)N2Cc3ccccc3CN12
inactive: [1] -4.05% | [2] 1.2% | [3] 9.8% | [4] 17.1% | [5] 16.7% | [6] 14.7%
